High-throughput results from PubChem.
The list is not random: actives were taken first. Their share in the collection is about 2.8%.
TRPM1 prom inh: MITF TRPM1 promoter inhibition in SK-MEL-5 cells | inhibition, % at 12.5 µM | SK-MEL-5 TRPM1 promoter luciferase, 24 h | actives 0.83% (n = 330,000);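 active means mean inhibition across replicates of 60% or more, whatever share of single replicates reaches that level; inconclusive means some that reach 60%, reason not given; inactive means mean inhibition across replicates below 60%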
Peg3 prom inh: reduces Peg3 promoter-driven luciferase expression in HeLa; HeLa PEG-Prom luciferase reporter, luminescence, overnight; inhibition, % at 20 µM; actives 1.7% (n = 360,000);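 active means inhibition of at least 50% at 20 µM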
LMP1 NFkB inh: Epstein-Barr LMP1 NF-kappaB reporter inhibition; LMP1-induced NF-kappaB luciferase reporter cells, luminescence; inhibition, % at 12.5 µM; AID 504558; actives 0.69% (n = 350,000); in the data active means inhibition above about 41%; inconclusive means no clear call, values can overlap the other calls
Shn3 3UTR inh: inhibitors of Schnurri-3 3'UTR reporter in osteoblasts; AID 588674; inhibition, % at 12.5 µM; actives 0.52% (n = 360,000); Clone20 osteoblast Shn3 3'UTR firefly luciferase, 24 h;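 active means mean inhibition of at least 75% with every replicate also reaching 75%; inconclusive means mean inhibition at least 75% but some replicate below; inactive means mean inhibition below 75%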
HIF-2a block: inhibitors of HIF-2a; 786-0 RCC cells HIF-2a reporter, luciferase luminescence, overnight; inhibition, % at 18.8 µM; actives 0.72% (n = 360,000); AID 624352;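 active means inhibition of the luminescence signal of 40% or more relative to plate controls, in a single-dose primary screen at 18.75 µM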
PAX8 reporter: inhibitors of PAX8 transcriptional activity in RMG-I cells | RMG-I TPO-luciferase reporter, SteadyGlo, 24 h | inhibition, % at 12.6 µM | actives 1.2% (n = 360,000);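 active means mean replicate inhibition at least 60% with every replicate also reaching 60%; inconclusive means only one of the two criteria is met; inactive means mean below 60% and not all replicates reaching 60%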;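 further: luciferase light reporting Pax8 driven TPO promoter activity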
Mdm2 MdmX conf: confirmation of inhibitors of human Mdm2/MdmX interaction, set 2 | SaOS-2 split-luciferase Mdm2/MdmX complementation, luminescence | shares compounds with HIF-2a block | actives 99% (n = 740) | AID 504601 | inhibition, % at 8 µM;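 active means mean inhibition of the luminescence signal across two replicates at or above 26 percent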
Target sequence (O15151 whole entry, looked up): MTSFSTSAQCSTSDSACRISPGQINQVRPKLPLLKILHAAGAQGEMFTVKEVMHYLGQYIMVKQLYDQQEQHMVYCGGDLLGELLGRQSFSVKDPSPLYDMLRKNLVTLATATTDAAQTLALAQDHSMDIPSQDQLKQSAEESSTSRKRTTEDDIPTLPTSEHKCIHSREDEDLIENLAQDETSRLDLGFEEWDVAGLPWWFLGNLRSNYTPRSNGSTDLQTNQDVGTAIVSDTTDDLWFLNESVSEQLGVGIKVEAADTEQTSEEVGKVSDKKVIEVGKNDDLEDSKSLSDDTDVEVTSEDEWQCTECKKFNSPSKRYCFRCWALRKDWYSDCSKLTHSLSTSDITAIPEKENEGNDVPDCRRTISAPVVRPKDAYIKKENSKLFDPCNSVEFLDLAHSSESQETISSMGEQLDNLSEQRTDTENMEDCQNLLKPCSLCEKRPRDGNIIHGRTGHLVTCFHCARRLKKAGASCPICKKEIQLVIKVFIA
Target sequence (Q00987 whole entry, looked up): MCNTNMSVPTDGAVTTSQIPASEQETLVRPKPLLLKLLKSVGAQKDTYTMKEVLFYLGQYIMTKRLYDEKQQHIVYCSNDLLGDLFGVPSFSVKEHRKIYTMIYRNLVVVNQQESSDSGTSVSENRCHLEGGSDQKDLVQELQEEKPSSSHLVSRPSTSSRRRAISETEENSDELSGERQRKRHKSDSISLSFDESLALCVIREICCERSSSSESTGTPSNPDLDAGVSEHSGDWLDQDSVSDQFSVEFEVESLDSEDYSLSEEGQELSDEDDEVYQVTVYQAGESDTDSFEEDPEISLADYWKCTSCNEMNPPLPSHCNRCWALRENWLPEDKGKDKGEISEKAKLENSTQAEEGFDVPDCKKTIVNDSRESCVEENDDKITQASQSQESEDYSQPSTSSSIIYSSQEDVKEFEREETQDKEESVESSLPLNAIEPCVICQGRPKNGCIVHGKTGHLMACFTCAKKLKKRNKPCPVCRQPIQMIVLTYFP
HIF-2a inh conf: HIF-2a inhibition, single concentration confirmation | shares compounds with HIF-2a block | 786-0 RCC cells, HIF-2a luciferase reporter luminescence, overnight | inhibition, % at 18.8 µM | actives 56% (n = 1,800);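 active means mean inhibition across four replicates of at least 40 percent at the single tested concentration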
HIF-1a counter: HIF-1a inhibition counter-screen for HIF-2a hits; shares compounds with HIF-2a block; MiaPaCa-2 HIF-1a luciferase reporter, desferoxamine, overnight; actives 72% (n = 1,800); inhibition, % at 18.8 µM; AID 651589;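 active means mean inhibition of the reporter signal across four replicates at the single tested dose of 50% or more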
Large screens that a line does not name were inactive (follow-up assays come after a bar, where shown).

C[C@@H](NC(=O)[C@@H]1[C@@H](CO)[C@@H]2Cn3c(cccc3=O)[C@@H]2N1S(C)(=O)=O)c1ccccc1	none (no result: TRPM1 prom inh, Peg3 prom inh, LMP1 NFkB inh, Shn3 3UTR inh, HIF-2a block)
O=C(/C=C/c1c(F)cccc1Cl)c1ccc(O)cc1	none | Mdm2 MdmX conf 50
Cc1noc(C)c1NC(=O)Nc1ccc2c(c1)CC(=O)N([C@@H](C)CO)C[C@H](C)[C@@H](CN(C)S(=O)(=O)c1ccccc1)O2	none (no result: TRPM1 prom inh, Peg3 prom inh, LMP1 NFkB inh, Shn3 3UTR inh, HIF-2a block)
COc1ccc(-c2cc3c(=O)n(CC(=O)NCCCN4CCC(N5CCCCC5)CC4)nc(C)n3n2)cc1	TRPM1 prom inh 71.8 | Mdm2 MdmX conf 72.7
CCOC(=O)CNC(=O)CSc1ncnc2c1cnn2Cc1ccccc1	HIF-2a block 48.0 (no result: PAX8 reporter) | HIF-2a inh conf inactive | HIF-1a counter inactive
O=C(Nc1ccccn1)c1ccc(C(=O)c2ccccc2)cc1	none
CCc1ccc(OCC(=O)NC(NC(=S)Nc2ccccc2OC)C(Cl)(Cl)Cl)cc1 (stereo not given)	HIF-2a block 50 | HIF-2a inh conf inactive | HIF-1a counter inactive
NC(N)=N/N=C/c1ccc(OCc2ccccc2Cl)cc1	Peg3 prom inh 103, HIF-2a block 93 (no result: PAX8 reporter) | HIF-2a inh conf inactive | HIF-1a counter 106
CC1=CC(C)(C)Nc2ccc(OC(=O)CCN3C(=O)c4ccccc4C3=O)cc21	Peg3 prom inh 104.1, HIF-2a block 90.7 | HIF-2a inh conf 88.7 | HIF-1a counter 95.3
Cc1noc(C)c1NC(=O)Nc1ccc2c(c1)C(=O)N([C@@H](C)CO)C[C@@H](C)[C@@H](CN(C)Cc1ccc(C(=O)O)cc1)OCCCC[C@H](C)O2	none (no result: TRPM1 prom inh, Peg3 prom inh, LMP1 NFkB inh, Shn3 3UTR inh, HIF-2a block)
CCOC(=O)c1cc(-c2ccccc2)nn1Cc1cc(C)no1	none
COc1ccc([N+](=O)[O-])c(S(=O)(=O)c2ccc(Cl)cc2)n1	TRPM1 prom inh 71, Peg3 prom inh 105, LMP1 NFkB inh 62, Shn3 3UTR inh 94, HIF-2a block 60, PAX8 reporter 82 | Mdm2 MdmX conf 103 | HIF-2a inh conf 75 | HIF-1a counter 62
CC(=O)Nc1ccc(SCC(=O)c2cc(C)n(Cc3cccs3)c2C)cc1	HIF-2a block 71 | HIF-2a inh conf 82 | HIF-1a counter 89
COc1ccc(/C=C/C(=O)c2ccc3c(c2)OCO3)cc1OC	none (no result: TRPM1 prom inh)
C=C(C(=O)c1ccccc1)C(C(=C)C(=O)c1ccccc1)c1ccc(OC)cc1	TRPM1 prom inh 82, Peg3 prom inh 105, Shn3 3UTR inh 97, HIF-2a block 61, PAX8 reporter 117 | Mdm2 MdmX conf 103 | HIF-2a inh conf 59 | HIF-1a counter 103
Cc1cc(C)c(C(=O)/C=C/c2ccc(C(C)C)cc2)c(=O)[nH]1	Peg3 prom inh 68, HIF-2a block 59 (no result: PAX8 reporter) | Mdm2 MdmX conf 103 | HIF-2a inh conf 53 | HIF-1a counter 102
COc1ccc(C=CC(=O)c2ccc(OCc3ccccc3)c(OC)c2)cc1OC	none (no result: TRPM1 prom inh)
O=C(c1cccc(F)c1)N1CC2(C1)[C@H](c1ccccc1)[C@H](CO)N2Cc1ccccn1	none (no result: TRPM1 prom inh, Peg3 prom inh, LMP1 NFkB inh, Shn3 3UTR inh, HIF-2a block)
COc1cc(/C=C/C(=O)c2ccc3c(c2)OCCO3)cc(OC)c1OC	HIF-2a block 56 | HIF-2a inh conf 48 | HIF-1a counter 101
C[C@@H]1CCCCO[C@H](CN(C)C(=O)CCC(F)(F)F)[C@H](C)CN([C@H](C)CO)C(=O)c2cc(NC(=O)Cc3ccccc3)ccc2O1	none (no result: TRPM1 prom inh, Peg3 prom inh, LMP1 NFkB inh, Shn3 3UTR inh, HIF-2a block)
C[C@@H]1CN([C@@H](C)CO)S(=O)(=O)c2ccc(-c3cncnc3)cc2O[C@@H]1CN(C)C(=O)NC1CCCC1	none (no result: TRPM1 prom inh, Peg3 prom inh, LMP1 NFkB inh, Shn3 3UTR inh, HIF-2a block)
Nc1cccnc1S(=O)(=O)c1ccccc1	none
CCOc1ccc(C(=O)/C=C/c2cc(OC)c(OC)c(OC)c2)cc1	Peg3 prom inh 62, HIF-2a block 66 | HIF-2a inh conf 53 | HIF-1a counter 103
CCN(CCNC(=O)C1CCN(Cc2nc(-c3ccc(Cl)cc3)oc2C)CC1)c1ccccc1	none
O=C(/C=C/c1ccccc1)CC(O)(c1ccccc1)C(F)(F)C(F)F (stereo not given)	Peg3 prom inh 101, HIF-2a block 70 (no result: PAX8 reporter) | HIF-2a inh conf 53 | HIF-1a counter 106
CCc1nnc(NC(=O)c2nc(S(=O)(=O)Cc3cccc(C)c3)ncc2Cl)s1	TRPM1 prom inh 75.7, Peg3 prom inh 108.6, LMP1 NFkB inh 65.8, Shn3 3UTR inh 96.8, HIF-2a block 84.6 | Mdm2 MdmX conf 102.7
CN(C)S(=O)(=O)c1ccc(C(=O)NCCN2C(=O)S/C(=C\c3cccnc3)C2=O)cc1	none
Nc1nc2cc(S(=O)(=O)NC3=NCCCCC3)ccc2s1	HIF-2a block 41 | HIF-2a inh conf inactive | HIF-1a counter inactive
CCOC(=O)c1ccc(S(=O)(=O)Nc2nc3cc(S(=O)(=O)NC4=NCCCCC4)ccc3s2)cc1	none
CCC(=O)Nc1ccc2c(c1)C(=O)N(C)[C@@H]1CC[C@H](CC(=O)N[C@@H](C)c3ccccc3)O[C@@H]1CO2	none (no result: TRPM1 prom inh, Peg3 prom inh, LMP1 NFkB inh, Shn3 3UTR inh, HIF-2a block)
CC(=O)N1CC2(C1)[C@@H](c1ccc(-c3cccc(C#N)c3)cc1)[C@@H](CO)N2CCC(F)(F)F	none (no result: TRPM1 prom inh, Peg3 prom inh, LMP1 NFkB inh, Shn3 3UTR inh, HIF-2a block)
Cc1ccc(C2CC(c3cccs3)=NN2C(=O)CCl)cc1 (stereo not given)	none | Mdm2 MdmX conf 102
C[C@H]1CN([C@@H](C)CO)C(=O)c2cccc(NC(=O)c3ccncc3)c2O[C@H]1CN(C)S(=O)(=O)c1ccc(Cl)cc1	none (no result: TRPM1 prom inh, Peg3 prom inh, LMP1 NFkB inh, Shn3 3UTR inh, HIF-2a block)
CN(C)CCCNC(=O)/C(=C\c1ccc(-c2ccc(Br)cc2)o1)NC(=O)c1ccccc1	TRPM1 prom inh 96, Peg3 prom inh 76, HIF-2a block 41 | HIF-2a inh conf inactive | HIF-1a counter 106
O=C(Nc1ccc(NC(=O)c2ccc([N+](=O)[O-])o2)cc1Cl)c1ccco1	none
O=C(O)C[C@H]1C[C@H]2c3cc(NS(=O)(=O)c4ccc(F)cc4)ccc3O[C@H]2[C@H](CO)O1	none (no result: TRPM1 prom inh, Peg3 prom inh, LMP1 NFkB inh, Shn3 3UTR inh, HIF-2a block)
O=C(/C=C/c1ccccc1)CC(O)(c1ccccc1)C(F)(F)F (stereo not given)	Peg3 prom inh 105, HIF-2a block 73 (no result: PAX8 reporter) | HIF-2a inh conf 44 | HIF-1a counter 104
COc1cc(/C=C/C(=O)NC(=O)c2ccccc2O)ccc1O	none
Cc1ccc(-c2cnc3c(c2)C(=O)N([C@@H](C)CO)C[C@@H](C)[C@@H](CN(C)C(=O)c2ccncc2)O3)cc1	none (no result: TRPM1 prom inh, Peg3 prom inh, LMP1 NFkB inh, Shn3 3UTR inh, HIF-2a block)
COc1ccc(-c2oc3ncn(CCN4CCOCC4)c(=N)c3c2-c2ccc(OC)cc2)cc1	HIF-2a block 45 | HIF-2a inh conf inactive | HIF-1a counter 86
CC(C)(C)c1cc(/C=N/O)cc(C(C)(C)C)c1O	HIF-2a block 43 | HIF-2a inh conf inactive | HIF-1a counter inactive
CCc1ccc(C(=O)Cn2ncc(Cl)c(Cl)c2=O)cc1	HIF-2a block 96 (no result: PAX8 reporter) | Mdm2 MdmX conf 103 | HIF-2a inh conf inactive | HIF-1a counter 104
CNC(=O)C1CC(=O)N(CCc2ccc(OC)c(OC)c2)C(=Nc2ccc(F)cc2)S1 (stereo not given)	none
CCC1CCC2(CC1)NNC(=S)NN2	HIF-2a block 55 (no result: PAX8 reporter) | HIF-2a inh conf 69 | HIF-1a counter 87
Cc1ccc(-c2nnc(Cc3ccc(Cl)cc3)o2)cc1	none
